Results on 11 molecules are retold here after PubChem BioAssay.

By viability is commonly meant a read-out of living cells in per cent, often relative to untreated cells. For orientation: AC50 means the midpoint of the concentration-response curve, whichever way the signal moves.

SMILES strings stand for the structures. Inconclusive results are not listed. Calls of active or inactive are those of the source.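 The calls were made as follows, unless noted: active = normalized viability below 100% at a tested concentration; inactive = the rest.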

Assay [1] is described as follows: growth inhibition of DIPG glioma cells, dose response, cell-based, SU-DIPG-XVII, MIPE5.0, CellTiter-Glo, qHTS (AID 1347060; cut-off not given, nearly all actives have AC50 up to about 26 µM;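 as to AC50: cells exposed to compound for 48 hours before viability readout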). The note with it: SU-DIPG-XVII viability, CellTiter-Glo ATP luminescence. On the technique in general: In ATP-based viability assays light output follows the ATP content of the culture.
Assay [2] is described as follows: growth inhibition of DIPG glioma cells, dose response, cell-based, SU-DIPG-XIII, MIPE5.0, CellTiter-Glo, qHTS (AID 1347064; cut-off not given, nearly all actives have AC50 up to about 23 µM;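 as to AC50: cells exposed to compound for 48 hours before the viability read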). The note with it: SU-DIPG-XIII viability, CellTiter-Glo ATP luminescence.
The nature of assay [3]: viability loss in pontine glioma line – cell-based, SU-DIPG-XXV, MIPE5.0, CellTiter-Glo, qHTS, dose response (AID 1347065; cut-off not given, nearly all actives have AC50 up to about 26 µM;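 also: cells exposed to compound for 48 hours before ATP readout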). The note with it: CellTiter-Glo ATP luminescence.
A short description of assay [4]: SU-DIPG-VI glioma cell viability, MIPE4.0 library, CellTiter-Glo luminescence, qHTS (AID 1347066; cut-off not given, nearly all actives have AC50 up to about 30 µM;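 also: cells exposed to compound for 48 hours before readout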). The note with it: CellTiter-Glo ATP luminescence.
A short description of assay [5]: JHH-DIPG-1 glioma cell viability, MIPE5.0 library, CellTiter-Glo luminescence, qHTS (AID 1347067; cut-off not given, nearly all actives have AC50 up to about 26 µM;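 also: cells exposed to compound for 48 hours before readout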). The note with it: JHH-DIPG-1 glioma viability, CellTiter-Glo ATP luminescence.
Assay [6] can be described thus: SU-DIPG-XXV glioma cell viability, MIPE5.0 library, qHTS (AID 1347068; cut-off not given, nearly all actives have IC50 up to about 30 µM). On the technique in general: In qHTS, concentration-response curves come from the screen itself.
The nature of assay [7]: sensitizers of A549 cells to miR-34 induction, primary screen, imaging, A549 dox-inducible miR-34, nuclei and caspase counts (AID 1347080;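 active = compounds whose cell count with miR-34 switched on is under 0.7 times the count with it off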). The note with it: A549 miR-34 inducible, Hoechst nuclei count, 48 h.
A short description of assay [8]: modifiers of HSF1 nuclear foci, imaging, Selleck Cancer Library (AID 1347162; in the data active = plate-normalised HSF1 focus index below about 0.46). The note with it: human cells, at 10 µM; SSMD: measured here: HSF1 foci SSMD mean; cell count: measured here: cell number; plate-normalised HSF1 focus index: stronger effect = lower value.
A short description of assay [9]: survival rescue of mitochondrial mutant cells in low glucose, primary screen, MELAS cybrids, Rieske KO mouse fibroblasts, CellTiter-Glo (AID 1508586;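 active = mean z-score across replicates of 1.96 or higher in either the MELAS or the Rieske mutant cell line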;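 also: z relative to plate mean and SD of compound and empty wells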).
Assay [10] can be described thus: ovarian cancer cell viability with rucaparib, profiling panel, oncology-focused library, rucaparib conditional (AID 1508598). The note with it: patient-derived ovarian cancer cells, CellTiter-Glo viability, 144 h, stronger effect = lower value.

For the molecule `NC(=O)C1CCCc2c1[nH]c1ccc(Cl)cc21` (stereo not given), the outcome in assay [1], in assay [2], in [3], in assay [4], in [5] and in [6] was inactive. The fold change was 1.01 (inactive) in [7] (stronger effect = lower value, cell number ratio, induced over uninduced) and 0.695 in [7] (measured here: relative caspase fold change +Dox/-Dox). Further, the cell count in [7] (measured here: total cells with miR-34 induction, stronger effect = lower value) amounted to 7360; in [7] (measured here: total cells without miR-34 induction), 7260; in assay [8] it was 6830. The molecule further yielded an SSMD in assay [8] of 1.46. The plate-normalised HSF1 focus index in assay [8] is 1.08 (inactive). Moreover, the z-score in assay [9] (MELAS cybrid survival, CellTiter-Glo 48 h, stronger effect = higher value) is -0.456 (inactive); in assay [9] (Rieske KO mouse fibroblast survival, CellTiter-Glo 72 h) it was -0.725. Also, the viability in assay [10] (at 0.000305 µM, OCI-C5x cells, with rucaparib 10 µM, 100% = cells with rucaparib alone) was 114% (inactive); in assay [10] (at 0.000305 µM, OCI-C5x cells, without rucaparib) it was 113% (inactive); in [10] (at 0.000305 µM, OCI-P5x cells, with rucaparib 20 µM, 100% = cells with rucaparib alone), 92.1% (active); in assay [10] (at 0.000305 µM, OCI-P5x cells, without rucaparib), 96.9% (active); in assay [10] (at 0.00122 µM, OCI-C5x cells, with rucaparib 10 µM, 100% = cells with rucaparib alone), 118% (inactive); in assay [10] (at 0.00122 µM, OCI-C5x cells, without rucaparib), 119% (inactive). The viability is 109% (inactive) in [10] (at 0.00122 µM, OCI-P5x cells, with rucaparib 20 µM, 100% = cells with rucaparib alone); 101% (inactive) in assay [10] (at 0.00122 µM, OCI-P5x cells, without rucaparib); 117% (inactive) in [10] (at 0.00488 µM, OCI-C5x cells, with rucaparib 10 µM, 100% = cells with rucaparib alone); 114% (inactive) in assay [10] (at 0.00488 µM, OCI-C5x cells, without rucaparib); 105% (inactive) in [10] (at 0.00488 µM, OCI-P5x cells, with rucaparib 20 µM, 100% = cells with rucaparib alone); 111% (inactive) in [10] (at 0.00488 µM, OCI-P5x cells, without rucaparib). Besides, the viability is 106% (inactive) in assay [10] (at 0.0195 µM, OCI-C5x cells, with rucaparib 10 µM, 100% = cells with rucaparib alone); 115% (inactive) in [10] (at 0.0195 µM, OCI-C5x cells, without rucaparib); 109% (inactive) in assay [10] (at 0.0195 µM, OCI-P5x cells, with rucaparib 20 µM, 100% = cells with rucaparib alone); 116% (inactive) in assay [10] (at 0.0195 µM, OCI-P5x cells, without rucaparib); 113% (inactive) in [10] (at 0.0781 µM, OCI-C5x cells, with rucaparib 10 µM, 100% = cells with rucaparib alone); 112% (inactive) in [10] (at 0.0781 µM, OCI-C5x cells, without rucaparib). The viability in [10] (at 0.0781 µM, OCI-P5x cells, with rucaparib 20 µM, 100% = cells with rucaparib alone) is 105% (inactive); in assay [10] (at 0.0781 µM, OCI-P5x cells, without rucaparib), 117% (inactive); in assay [10] (at 0.313 µM, OCI-C5x cells, with rucaparib 10 µM, 100% = cells with rucaparib alone), 112% (inactive); in [10] (at 0.313 µM, OCI-C5x cells, without rucaparib), 124% (inactive); in assay [10] (at 0.313 µM, OCI-P5x cells, with rucaparib 20 µM, 100% = cells with rucaparib alone), 105% (inactive); in assay [10] (at 0.313 µM, OCI-P5x cells, without rucaparib), 120% (inactive). The viability in [10] (at 1.25 µM, OCI-C5x cells, with rucaparib 10 µM, 100% = cells with rucaparib alone) was 109% (inactive); in assay [10] (at 1.25 µM, OCI-C5x cells, without rucaparib), 118% (inactive); in assay [10] (at 1.25 µM, OCI-P5x cells, with rucaparib 20 µM, 100% = cells with rucaparib alone), 107% (inactive); in [10] (at 1.25 µM, OCI-P5x cells, without rucaparib), 120% (inactive); in assay [10] (at 5 µM, OCI-C5x cells, with rucaparib 10 µM, 100% = cells with rucaparib alone) it was 100% (active); in [10] (at 5 µM, OCI-C5x cells, without rucaparib) it was 124% (inactive). For the same molecule, the viability in assay [10] (at 5 µM, OCI-P5x cells, with rucaparib 20 µM, 100% = cells with rucaparib alone) was 95% (active); in assay [10] (at 5 µM, OCI-P5x cells, without rucaparib) it was 114% (inactive).
As for `C[C@H]1Oc2cc(cnc2N)-c2c(nn(C)c2C#N)CN(C)C(=O)c2ccc(F)cc21`, the AC50 in assay [1] was 14.8 µM (active); in assay [2] it was 10.5 µM (active); in [3], 9.34 µM (active).
As for `O=C(NCc1ccc(S(=O)(=O)c2cccc(C(F)(F)F)c2)cc1)c1cnc2[nH]ncc2c1`, the AC50 is 0.0263 µM (active) in assay [1], 0.0118 µM (active) in assay [2], 0.0166 µM (active) in [3] and 0.0148 µM (active) in assay [5].
Take `O=c1sn(-c2cccc3ccccc23)c(=O)n1Cc1ccccc1`: the AC50 in assay [1] was 23.5 µM (active); in [2] it was 13.2 µM (active); in assay [3] it was 14.8 µM (active); in assay [5] it was 3.72 µM (active).
Regarding `CCn1c(=O)c(-c2ccn[nH]2)cc2c(C)nc(N)nc21`, the values for the AC50 in assay [1], in [2] and in [3] were 7.42 µM (active), 5.9 µM (active) and 4.17 µM (active), respectively.
For the molecule `CC(C)NC(=O)C1CCC(n2c(NC(=O)c3ccc(F)cc3)nc3ccc(CN4CCC(C(C)(C)O)CC4)cc32)CC1` (stereo not given), the AC50 was 9.1 µM (active) in assay [1], 7.23 µM (active) in [2] and 6.45 µM (active) in assay [3]. Moreover, the call in assay [5] was inactive.
For `Cc1cc(C(=O)Nc2cc(Nc3ccc4c(/C=C/c5ccccn5)n[nH]c4c3)ccc2F)n(C)n1`, the concentration at half-maximal activity (AC50) in assay [1] was 8.33 µM (active); in assay [2], 7.42 µM (active); in [3], 3.72 µM (active); in assay [5], 16.6 µM (active).
With `CCCCOc1nc(N)c2c(n1)N(Cc1cccc(CN3CCCC3)c1)CC(=O)N2`, the molecule was called inactive in assay [1], in assay [2] and in [3].
On to `CCO[C@@H]1OC(=O)C[C@@H]1NC(=O)[C@@H]1CCCN1C(=O)[C@@H](NC(=O)c1ccc(N)c(Cl)c1)C(C)(C)C`, for which the AC50 in [1] was 23.5 µM (active). Besides, the result in assay [2], in [3], in assay [4], in assay [5] and in assay [6] was inactive.
With `OC1CCC(Nc2ncc3nc(Nc4c(F)cc(F)cc4F)n([C@@H]4CCOC4)c3n2)CC1` (stereo not given in full), the outcome in [1], in [2], in assay [3], in assay [4], in [5] and in [6] was inactive.
Turning to `CCC[C@H](NC(=O)[C@@H]1[C@H]2CCC[C@H]2CN1C(=O)[C@@H](NC(=O)[C@@H](NC(=O)c1cnccn1)C1CCCCC1)C(C)(C)C)C(=O)C(=O)NC1CC1`, the molecule was classed as inactive in assay [1], in assay [2], in assay [3], in assay [4] and in [6]. Further, in assay [5], the AC50 is 18.6 µM (active).
